Measurements taken from PubChem BioAssay (EPA / NIEHS).
The source made the active and inactive calls. The calls were made as follows: active = hit-call score of the fitted dose curve at least 0.9, where 1 is the maximum; inactive = score below 0.9.

Key:
[1] = ATG_E_Box_CIS: Attagene CIS-FACTORIAL HepG2 Assay for human Enhancer Box (E-box) (AID 2282936); conditions: HepG2 E-box cis-reporter transcription, actives raise or lower the signal
Procedure, shortened: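 HepG2 cells transiently transfected with multiplexed cis-element reporter units, dosed 24 h; reporter mRNA quantified by RT-PCR, 6-FAM labelling, HpaI digestion and capillary electrophoresis. E-box (USF1) signal fitted bidirectionally vs DMSO.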

[2] = ATG_M_61_CIS: Attagene CIS-FACTORIAL HepG2 Assay for M61 Transcription Factor (Internal Marker) (AID 2282937); conditions: HepG2 Attagene CIS-FACTORIAL M61 internal marker reporter; actives raise or lower the signal
Procedure, shortened: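 Using transiently transfected HepG2 liver cells, reporter transcript levels were assessed 24 h post-dosing by RT-PCR and capillary electrophoresis. Changes in either direction were fitted relative to DMSO controls.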

[3] = ATG_EGR_CIS: Attagene CIS-FACTORIAL HepG2 Assay for human Early Growth Response 1 (EGR1) (AID 2282938); conditions: HepG2 Attagene CIS-FACTORIAL EGR reporter mRNA; actives raise or lower the signal
Procedure, shortened: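 Fluorescent capillary-electrophoresis signal of reporter cDNA fragments serves as read-out. HepG2 cells bear transiently transfected cis-promoter reporter units and are exposed 24 h; gain- or loss-of-signal is fitted against DMSO.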

[4] = ATG_M_19_CIS: Attagene CIS-FACTORIAL HepG2 Assay for M19 Transcription Factor (Internal Marker) (AID 2282939); conditions: HepG2 Attagene CIS-FACTORIAL M19 internal marker reporter; actives raise or lower the signal
Procedure, shortened: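 In this multiplexed cell assay, transiently transfected HepG2 reporter units report endogenous transcription-factor activity; after 24 hours of treatment, labelled reporter cDNA fragments are quantified by capillary electrophoresis and fitted bidirectionally against DMSO.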

[5] = ATG_Ets_CIS: Attagene CIS-FACTORIAL HepG2 Assay for human Erythroblast Transformation Specific (ETS) (AID 2282941); conditions: HepG2 ETS cis-reporter transcription, actives raise or lower the signal
Procedure, shortened: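 HepG2 cells transiently transfected with cis-promoter reporter transcription units were dosed for 24 h; reporter mRNA was measured by RT-PCR, 6-FAM primer extension, HpaI digestion and capillary electrophoresis, with bidirectional fitting against DMSO baseline.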

[6] = target: Hepatocyte nuclear factor 3-beta (Homo sapiens) (UniProt Q9Y261); experiment: ATG_FoxA2_CIS: Attagene CIS-FACTORIAL HepG2 Assay for human Forkhead box A2 (FOXA2) (AID 2282942); conditions: HepG2 cis-reporter transcription factor activity, 24 h; actives raise or lower the signal
Hepatocyte nuclear factor 3-beta (Homo sapiens), sequence (Q9Y261 whole entry, looked up, the tested form may be a part): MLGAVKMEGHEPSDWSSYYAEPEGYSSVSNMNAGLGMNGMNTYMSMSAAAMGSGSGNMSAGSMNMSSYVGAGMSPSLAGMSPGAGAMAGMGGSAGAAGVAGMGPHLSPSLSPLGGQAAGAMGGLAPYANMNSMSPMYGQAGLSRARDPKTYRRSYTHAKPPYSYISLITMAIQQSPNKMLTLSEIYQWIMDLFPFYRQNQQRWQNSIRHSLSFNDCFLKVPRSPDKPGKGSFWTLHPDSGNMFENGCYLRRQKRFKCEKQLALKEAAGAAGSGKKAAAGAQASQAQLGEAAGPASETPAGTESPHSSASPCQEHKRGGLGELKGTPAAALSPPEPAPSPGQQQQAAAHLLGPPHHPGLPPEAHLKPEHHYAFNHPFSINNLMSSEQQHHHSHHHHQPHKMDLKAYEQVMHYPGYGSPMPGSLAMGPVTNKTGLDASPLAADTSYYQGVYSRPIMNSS
Procedure, shortened: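 Fluorescence signal of reporter cDNA fragments, separated by capillary electrophoresis, reflects endogenous transcription factor activity in transfected HepG2 after 24 h. Both increases and decreases fitted against DMSO.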

[7] = ATG_FoxO_CIS: Attagene CIS-FACTORIAL HepG2 Assay for human Forkhead box O (FoxO) (AID 2282943); conditions: HepG2 Attagene cis-reporter, FoxO element, mRNA; actives raise or lower the signal
Procedure, shortened: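 HepG2 cells transiently transfected with cis-element-driven reporter units report endogenous FoxO activity. After 24 h chemical exposure, reporter mRNA quantified by RT-PCR, fluorescent labeling, HpaI digestion and capillary electrophoresis; bidirectional fit versus DMSO.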

[8] = ATG_GATA_CIS: Attagene CIS-FACTORIAL HepG2 Assay for human GATA Binding Protein (AID 2282944); conditions: HepG2 GATA cis-element reporter, Attagene multiplex mRNA; actives raise or lower the signal
Procedure, shortened: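 Measures endogenous transcription factor-driven reporter mRNA in HepG2 cells transiently carrying cis-regulated constructs. 24 h dosing; RNA via oligo(dT) reverse transcription, PCR, HpaI digestion, capillary electrophoresis; fitted relative to DMSO.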

[9] = ATG_GLI_CIS: Attagene CIS-FACTORIAL HepG2 Assay for human Zinc Finger Protein GLI1 (AID 2282945); conditions: HepG2, Attagene cis-factorial reporter mRNA, GLI element; actives raise or lower the signal
Procedure, shortened: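 Transiently transfected HepG2 cells report endogenous transcription factor activity via cis-element-driven reporter units. After 24 h compound exposure, reporter mRNA was measured by RT-PCR with capillary electrophoresis; bidirectional fitting against DMSO baseline.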

[10] = ATG_GRE_CIS: Attagene CIS-FACTORIAL HepG2 Assay for human Glucocorticoid Response Elements (GRE) (AID 2282947); conditions: HepG2 GRE cis-reporter, Attagene multiplex mRNA; actives raise or lower the signal
Procedure, shortened: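 Transiently transfected HepG2 cells carrying GRE cis-reporter units (endogenous TF activity) dosed 24 h; reporter mRNA quantified by RT-PCR, 6-FAM labelling, HpaI digestion and capillary electrophoresis. Bidirectional fit versus DMSO baseline.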

[11] = ATG_ISRE_CIS: Attagene CIS-FACTORIAL HepG2 Assay for human Interferon Regulatory Factor 1 (IRF1) binding to an Interferon-Stimulated Response Element (ISRE) (AID 2282948); conditions: HepG2 ISRE cis-reporter (Attagene), mRNA transcription readout; actives raise or lower the signal
Procedure, shortened: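 HepG2 cells transiently transfected with multiplexed cis-promoter reporter units; after 24 h compound exposure, reporter mRNA quantified by RT-PCR, FAM labelling, HpaI digestion and capillary electrophoresis. Bidirectional fit versus DMSO baseline.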

[12] = ATG_M_32_CIS: Attagene CIS-FACTORIAL HepG2 Assay for M32 Transcription Factor (Internal Marker) (AID 2282949); conditions: HepG2 Attagene cis-factorial M32 reporter, mRNA; actives raise or lower the signal;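 also: background control marker of the multiplexed CIS panel rather than a real target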
Procedure, shortened: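 HepG2 cells transiently transfected with multiplexed cis-regulated reporter units, dosed 24 h. Reporter mRNA quantified by RT-PCR, 6-FAM labelling, HpaI digestion and capillary electrophoresis; bidirectional fit vs DMSO.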

[13] = ATG_M_06_CIS: Attagene CIS-FACTORIAL HepG2 Assay for M06 Transcription Factor (Internal Marker) (AID 2282950); conditions: HepG2 Attagene CIS-FACTORIAL M06 internal marker reporter; actives raise or lower the signal
Procedure, shortened: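 One of many multiplexed endpoints: HepG2 reporter mRNA after 24 h dosing, detected by RT-PCR and capillary electrophoresis fluorescence; gain or loss of signal analysed against DMSO.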

[14] = target: Hypoxia-inducible factor 1-alpha (Homo sapiens) (UniProt Q16665); experiment: ATG_HIF1a_CIS: Attagene CIS-FACTORIAL HepG2 Assay for human Hypoxia Inducible Factor 1 (HIF1A) (AID 2282951); conditions: HepG2 Attagene cis-factorial HIF1a reporter transcription; actives raise or lower the signal
Hypoxia-inducible factor 1-alpha (Homo sapiens), sequence (Q16665 whole entry, looked up): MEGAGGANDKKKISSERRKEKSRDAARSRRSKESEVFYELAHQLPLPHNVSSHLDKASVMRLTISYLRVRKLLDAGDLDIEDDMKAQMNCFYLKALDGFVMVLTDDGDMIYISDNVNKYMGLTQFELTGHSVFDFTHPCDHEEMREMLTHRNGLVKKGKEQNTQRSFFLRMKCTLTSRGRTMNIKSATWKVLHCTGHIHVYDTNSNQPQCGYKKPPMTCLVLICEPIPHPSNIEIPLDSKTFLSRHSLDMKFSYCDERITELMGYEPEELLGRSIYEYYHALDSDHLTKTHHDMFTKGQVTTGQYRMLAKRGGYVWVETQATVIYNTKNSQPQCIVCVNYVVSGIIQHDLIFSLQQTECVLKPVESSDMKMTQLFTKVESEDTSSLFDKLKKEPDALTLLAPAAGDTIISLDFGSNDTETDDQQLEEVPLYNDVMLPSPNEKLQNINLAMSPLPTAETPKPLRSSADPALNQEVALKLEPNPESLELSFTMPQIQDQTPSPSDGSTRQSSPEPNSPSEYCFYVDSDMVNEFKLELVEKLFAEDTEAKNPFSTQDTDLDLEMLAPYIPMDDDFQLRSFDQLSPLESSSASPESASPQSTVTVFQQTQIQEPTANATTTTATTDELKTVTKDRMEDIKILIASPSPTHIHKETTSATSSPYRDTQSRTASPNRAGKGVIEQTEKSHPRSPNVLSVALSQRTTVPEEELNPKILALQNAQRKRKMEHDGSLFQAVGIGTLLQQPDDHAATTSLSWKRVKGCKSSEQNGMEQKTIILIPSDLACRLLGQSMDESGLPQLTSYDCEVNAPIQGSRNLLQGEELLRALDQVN
Procedure, shortened: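 Endogenous-TF cis reporter readout, human HepG2 cells, 24 h incubation; mRNA detected via RT-PCR and capillary electrophoresis fluorescence; DMSO-normalised bidirectional fitting.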

[15] = target: Hepatocyte nuclear factor 6 (Homo sapiens) (UniProt Q9UBC0); experiment: ATG_HNF6_CIS: Attagene CIS-FACTORIAL HepG2 Assay for human Hepatocyte Nuclear Factor 6 (HNF6) (AID 2282952); conditions: HepG2 Attagene cis-factorial HNF6 reporter transcription; actives raise or lower the signal
Hepatocyte nuclear factor 6 (Homo sapiens), sequence (Q9UBC0 whole entry, looked up): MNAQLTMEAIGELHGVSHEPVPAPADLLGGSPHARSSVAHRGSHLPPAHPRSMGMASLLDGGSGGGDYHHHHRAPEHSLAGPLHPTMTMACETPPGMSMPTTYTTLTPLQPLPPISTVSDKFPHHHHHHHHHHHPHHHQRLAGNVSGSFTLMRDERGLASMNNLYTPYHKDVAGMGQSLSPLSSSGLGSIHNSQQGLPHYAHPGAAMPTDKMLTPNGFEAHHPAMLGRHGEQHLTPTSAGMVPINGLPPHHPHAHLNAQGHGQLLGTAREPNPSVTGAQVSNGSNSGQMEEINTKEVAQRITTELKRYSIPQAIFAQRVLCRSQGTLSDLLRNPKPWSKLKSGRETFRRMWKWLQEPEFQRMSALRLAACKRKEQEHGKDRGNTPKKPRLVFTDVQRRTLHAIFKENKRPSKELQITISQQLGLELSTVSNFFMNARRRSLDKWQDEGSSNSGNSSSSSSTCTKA
Procedure, shortened: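 Multiplexed mRNA reporter assay in transfected HepG2; 24 h dosing; RT-PCR plus capillary electrophoresis fluorescence; DMSO-referenced bidirectional curve fitting.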

[16] = ATG_MRE_CIS: Attagene CIS-FACTORIAL HepG2 Assay for human Metal Responsive Element (MRE) (AID 2282954); conditions: HepG2 MRE cis-reporter transcription, Attagene multiplex; actives raise or lower the signal
Procedure, shortened: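 HepG2 cells transiently transfected with cis-element-driven reporter units; mRNA measured 24 h after dosing. Reporter transcripts quantified by RT-PCR, FAM labelling, HpaI digestion and capillary electrophoresis; bidirectional fit versus DMSO.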

[17] = ATG_PBREM_CIS: Attagene CIS-FACTORIAL HepG2 Assay for human Phenobarbital-responsive Enhancer Module (PBREM) (AID 2282955); conditions: HepG2 PBREM cis-reporter, Attagene multiplexed transcription; actives raise or lower the signal
Procedure, shortened: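 Readout: reporter mRNA, fluorescent RT-PCR fragments separated by capillary electrophoresis. System: HepG2 transiently transfected with cis-regulated reporter units. Exposure: 24 h. Analysis: bidirectional, DMSO baseline.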

[18] = target: Bile acid receptor (Homo sapiens) (UniProt Q96RI1); experiment: ATG_IR1_CIS: Attagene CIS-FACTORIAL HepG2 Assay for human Nuclear Receptor Subfamily 1 Group H Member 4 (NR1H4), IR1 submotif (AID 2282946); conditions: IR1 reporter transcription, actives raise or lower the signal
Bile acid receptor (Homo sapiens), sequence (Q96RI1 whole entry, looked up): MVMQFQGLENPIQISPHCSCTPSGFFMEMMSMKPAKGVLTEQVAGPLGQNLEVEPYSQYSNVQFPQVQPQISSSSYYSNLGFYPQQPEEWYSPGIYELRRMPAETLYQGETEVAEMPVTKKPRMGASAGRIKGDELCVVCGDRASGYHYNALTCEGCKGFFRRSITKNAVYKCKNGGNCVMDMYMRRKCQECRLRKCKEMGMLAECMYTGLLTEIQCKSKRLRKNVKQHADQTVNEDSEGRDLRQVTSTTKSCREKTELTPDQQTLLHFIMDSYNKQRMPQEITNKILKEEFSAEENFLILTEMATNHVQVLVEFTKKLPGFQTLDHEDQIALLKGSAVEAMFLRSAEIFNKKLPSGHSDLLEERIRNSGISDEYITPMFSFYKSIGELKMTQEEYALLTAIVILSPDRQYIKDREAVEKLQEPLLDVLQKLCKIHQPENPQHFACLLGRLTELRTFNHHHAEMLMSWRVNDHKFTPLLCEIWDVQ
Procedure, shortened: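 HepG2 cells transiently transfected with multiple cis-promoter-driven reporter units to measure endogenous transcription factor activity; 24 h exposure. Reporter mRNA read by RT-PCR, FAM labelling, HpaI digestion and capillary electrophoresis. Bidirectional fit versus DMSO.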

[19] = target: Heat shock factor protein 1 (Homo sapiens) (UniProt Q00613); experiment: ATG_HSE_CIS: Attagene CIS-FACTORIAL HepG2 Assay for human Heat Shock Transcription Factor 1 (HSE) (AID 2282953); conditions: HepG2 HSE cis-reporter, Attagene RNA transcription; actives raise or lower the signal
Heat shock factor protein 1 (Homo sapiens), sequence (Q00613 whole entry, looked up): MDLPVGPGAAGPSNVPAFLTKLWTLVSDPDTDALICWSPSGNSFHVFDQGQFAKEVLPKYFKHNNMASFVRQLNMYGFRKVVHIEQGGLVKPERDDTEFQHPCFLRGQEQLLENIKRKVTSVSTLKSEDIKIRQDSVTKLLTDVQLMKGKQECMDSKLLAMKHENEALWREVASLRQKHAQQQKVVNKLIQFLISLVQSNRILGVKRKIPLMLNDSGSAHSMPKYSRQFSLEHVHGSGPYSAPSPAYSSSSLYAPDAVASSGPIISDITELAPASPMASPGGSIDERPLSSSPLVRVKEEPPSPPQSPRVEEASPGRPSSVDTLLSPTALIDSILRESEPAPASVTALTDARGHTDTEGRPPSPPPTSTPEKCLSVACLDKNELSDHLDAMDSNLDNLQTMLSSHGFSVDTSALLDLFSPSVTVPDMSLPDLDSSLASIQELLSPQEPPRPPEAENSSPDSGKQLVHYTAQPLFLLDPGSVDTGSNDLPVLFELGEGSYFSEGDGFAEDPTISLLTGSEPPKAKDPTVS
Procedure, shortened: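 Using HepG2 with transfected cis-driven reporter constructs, compound effects on endogenous factor activity are scored as reporter mRNA change at 24 h. Detection: RT-PCR, HpaI digestion, capillary electrophoresis; bidirectional fitting to DMSO.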

Measured: AC50

COC(=O)c1cccnc1
not listed: [18] | [19]
inactive: all other assays above

O=[N+]([O-])c1ccc(O)cc1C(F)(F)F
active: [16] 61.1 µM
not listed: [11] | [13]
inactive: all other assays above

COC(=O)Nc1ccc(Cl)c(Cl)c1
active: [10] 25.7 µM | [16] 49.7 µM
not listed: [11] | [14]
inactive: all other assays above

C[Si](C)(C)O[Si](C)(C)C
not listed: [10] | [14] | [17]
inactive: all other assays above

C=C[Si]1(C)O[Si](C)(C=C)O[Si](C)(C=C)O[Si](C)(C=C)O1 (stereo not drawn)
not listed: [16] | [18]
inactive: all other assays above

CN(C)CCOC(C)(c1ccccc1)c1ccccn1 (stereo not drawn)
not listed: [10] | [13] | [14]
inactive: all other assays above

N#Cc1cscn1
not listed: [10]
inactive: all other assays above

C=CCCCCCCCCCC
not listed: [18]
inactive: all other assays above

NCCNc1cccc2ccccc12
active: [1] 176 µM | [3] 141 µM | [14] 100 µM | [16] 156 µM
not listed: [18] | [19]
inactive: all other assays above

CCOc1ccccc1O
not listed: [10] | [19]
inactive: all other assays above

OCc1ccc(Cl)cc1Cl
not listed: [10]
inactive: all other assays above

CCCOC(=O)c1c(Cl)c(Cl)c(Cl)c(Cl)c1C(=O)OCCC
active: [9] 74.8 µM | [11] 62.1 µM | [16] 162 µM
not listed: [18]
inactive: all other assays above

C=Cc1ccc(C)cc1
not listed: [15] | [18]
inactive: all other assays above

O=C1CCCC=CCCCCCCCCCC1
active: [11] 41.2 µM | [19] 63 µM
not listed: [10] | [15]
inactive: all other assays above

CC(C)C(OC(=O)c1ccccc1)C(C)(C)COC(=O)c1ccccc1 (stereo not drawn)
not listed: [10]
inactive: all other assays above
